Among all 360,000 compounds or so, about 4,600 (1.3%) were called active. Shown is part of a subset that was picked to be rich in actives. A number with no mark means an inactive call.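 The calls were made as follows: active = percent inhibition above its own plate's cutoff, namely the mean of that plate's compound wells plus 3 SD; inactive = the rest.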

Consider 55 compounds from PubChem BioAssay AID588852 (The Scripps Research Institute Molecular Screening Center, 2011).

Muscarinic acetylcholine receptor M1 (Homo sapiens), sequence (P11229 whole entry, looked up): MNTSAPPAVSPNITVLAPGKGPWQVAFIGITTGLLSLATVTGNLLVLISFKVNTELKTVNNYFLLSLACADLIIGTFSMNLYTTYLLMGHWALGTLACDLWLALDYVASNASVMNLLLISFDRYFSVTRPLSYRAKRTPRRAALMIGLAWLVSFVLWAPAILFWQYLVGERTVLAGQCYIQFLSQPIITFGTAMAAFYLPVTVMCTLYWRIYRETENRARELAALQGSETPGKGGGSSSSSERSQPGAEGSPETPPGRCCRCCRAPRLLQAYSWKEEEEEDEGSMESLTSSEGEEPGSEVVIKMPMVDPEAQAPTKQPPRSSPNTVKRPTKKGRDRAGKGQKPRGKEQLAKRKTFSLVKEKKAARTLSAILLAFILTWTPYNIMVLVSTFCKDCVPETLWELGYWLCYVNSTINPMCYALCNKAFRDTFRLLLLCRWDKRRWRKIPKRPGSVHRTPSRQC

This experiment has as its target Muscarinic acetylcholine receptor M1 (Homo sapiens) (UniProt P11229). Put plainly: human M1 muscarinic receptor antagonists, primary screen, CHO-K1 cells, Fluo-8 calcium fluorescence, 1536-well (AID 588852).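 Also: peak over basal fluorescence ratio during 140 s after agonist addition; 0% = ACh EC80 plus DMSO and 100% = DMSO alone without agonist.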 The settings on record: CHO-K1 hM1, Fluo-8 calcium fluorescence, ACh EC80 antagonist; at 3 µM; active compounds read high.
In the case of `O=C(NCCCO)c1cc2c([nH]c3ccccc32)c(-c2ccc(F)cc2)n1`, the inhibition (in general, the change of the read-out against control, counted positive when it falls) was 1.06%.

As for `CN(Cc1cnccn1)C(=O)c1cc(COc2cccc(C(F)(F)F)c2)on1`, the inhibition is -11.2%. On to `Cc1ccccc1CN1C(=O)c2ccccc2Sc2ccc(C(=O)NCCCN3CCOCC3)cc21`, for which the inhibition is -18.2%.

Regarding `COc1ccc(C(C(=O)NC2CCCCC2)N(C(=O)Cc2c[nH]c3ccccc23)c2ccccc2)cc1OC` (stereo not given), the inhibition was -2.89%. The result for `Cn1c(-c2ccc(C(F)(F)F)cc2)cc2onc(-c3ccccc3)c2c1=O` reads 2.31%; that for `O=S(=O)(Cc1nnnn1-c1ccc(Br)cc1)c1ccc(F)cc1`, -2.5%; that for `COc1cc(/C=C2/SC(=S)N(Cc3ccccc3)C2=O)cc(OC)c1O`, 30.7% (active). The figure for `CCOCCCNS(=O)(=O)Cc1ccccc1` is -12.6%; for `CCNS(=O)(=O)c1ccc(CCC(=O)N2CCN(c3cc(Cl)ccc3C)CC2)cc1` it is 13.9%. The figure for `CN(CC1CCCN(CCc2cccc(C(F)(F)F)c2)C1)C(=O)c1ccc2nc[nH]c2c1` (stereo not given) is 84.4% (active). `CN(Cc1ccccc1)CC(O)COc1ccc(CNCc2cc3ccccc3s2)cc1` (stereo not given): the inhibition was 15.1%. The result for `Cc1ccc(C)c(N2CCN(C(=O)CCCCCn3c(=S)[nH]c4ccc(N5CCOCC5)cc4c3=O)CC2)c1` reads 39.5% (active); that for `O=C(O)C(c1cccs1)C1(O)CCCCC1` (stereo not given), -1.29%. In the case of `CC1(Cc2cccc(C#N)c2)C(=O)Nc2ccc(-c3cccc(C(F)(F)F)c3)cc21` (stereo not given), the inhibition was -21.5%. The figure for `COc1ccc2[nH]c(=O)c(CN(Cc3cccnc3)S(=O)(=O)c3ccccc3F)cc2c1` is 30.8% (active); for `CCOC(=O)c1cccc(NC(=O)CN2C(=O)C3CC=CCC3C2=O)c1` (stereo not given) it is -6.58%; for `COc1cc(OC)nc(N/N=C(\c2ccccc2)c2ccncc2)n1` it is 1.36%. On to `COC(=O)c1ccc(COC(=O)c2cnc(Cl)c(Cl)c2)cc1`, for which the inhibition is -11.6%. In the case of `Cc1ccc(N(C(=O)c2sc(C)nc2C)C(C(=O)NC(C)(C)C)c2ccncc2)cc1` (stereo not given), the inhibition was -4.9%. The result for `CCOC(=O)c1ccc(-c2ccc3ncnc(N(C)Cc4sccc4C)c3c2)o1` reads -1.82%. The figure for `CCc1nc2c(OCc3ccc(Cl)cc3Cl)cccn2c1N(C)C(=O)C(C)C` is 2.38%; for `COc1ccc(C2CC(c3cccs3)=NN2C(=O)CSc2nnc(N)s2)cc1OC` (stereo not given) it is 48.8% (active). The figure for `Cc1ccc(SCC(=O)N2CCN(c3ccc(F)cc3)CC2)cc1` is 1.11%; for `COc1cc(OC)cc(C(=O)NC(=S)N2CCN(c3ccc(C(F)(F)F)cc3[N+](=O)[O-])CC2)c1` it is -3.37%; for `Cc1ccc(-c2ccnc3nc(Sc4ncc(C(F)(F)F)cc4Cl)nn23)cc1` it is -1.4%. Take `Cc1ccc(S(=O)(=O)N2CC[C@H]3[C@@H](C2)C(=O)C[C@@H](c2ccccc2)N3S(=O)(=O)c2ccc(C)cc2)cc1`: the inhibition is -2.99%. In the case of `COc1ccc(Cl)cc1NC(=O)CN(C)C(=O)c1cc2ccccc2cc1OC`, the inhibition was -2.48%. Turning to `O=C(CSc1nnc(-c2ccco2)o1)NCC(=O)c1ccccc1`, the inhibition was -3.08%. The figure for `COc1cc(OC)c(C2=NOC(C(=O)Nc3c(C)n(C)n(-c4ccccc4)c3=O)C2)cc1Cl` (stereo not given) is -4.11%; for `CCc1ccc(NC(=O)CN2C(=O)COc3ccc(S(=O)(=O)N4CCCC4)cc32)cc1` it is -15.9%; for `COc1cc2ccccc2cc1C(=O)Nc1ccncc1` it is -10.8%. For the compound `N#C/C(=C/c1ccc(N2CCCCC2)o1)C(=O)NCCc1c[nH]c2ccccc12`, the inhibition was 44.3% (active). The figure for `COc1ccc(C(=O)OCC(=O)NCCCc2ccccc2)cc1OC` is -14.8%; for `COCCNc1nc(NCc2ccc(NC(C)=O)cc2)c2sccc2n1` it is -8.59%. The result for `COc1ccc(NC(=O)c2cccc(Cl)c2)c[n+]1[O-]` reads -8.94%; that for `COc1ccccc1N1CCN(c2ncnc3sc(C)c(-c4ccccc4)c23)CC1`, -8.38%. The figure for `C=C(C)c1cccc(C(C)(C)NC(=O)NCCN(CC)CC)c1` is 82.6% (active); for `CC(C)N1CCC(N2CCN(Cc3cccnc3)CC2CCO)CC1` (stereo not given) it is -8.8%; for `COc1cc(OC)cc(C(=O)NNC(=O)CNC(=O)c2ccc(Br)o2)c1` it is 15.6%. Regarding `COC(=O)CCSc1nccn1Cc1ccccc1`, the inhibition is -11.6%. The figure for `Cc1ccc(Cc2c(-c3ccco3)nc3ccc(Cl)cn23)cc1` is -22.8%; for `CCCNC(=O)C1(C)CCN(Cc2csc(-c3ccc(Cl)cc3)n2)C1` (stereo not given) it is 15.8%. In the case of `O=C(CC[C@H]1O[C@@H](n2ccc(=O)[nH]c2=O)[C@H](O)[C@@H]1O)N[C@H](Cc1ccccc1)C(=O)NCc1ccco1`, the inhibition was -4.88%. For `NS(=O)(=O)c1cccc(NC(=O)CC23CC4CC(CC(Br)(C4)C2)C3)c1`, the inhibition is 6.38%.

Regarding `CC[C@@H](C)[C@@H]1CN([C@@H](C)CN2CCC[C@H]2CN2C(N)=NC[C@H]2C(C)C)C(=N)N1CCc1ccc(Cl)c(Cl)c1`, the inhibition is 16.5%. The figure for `Cc1cccc(CSc2nc3c(c(=O)n2C)SCC3)c1` is 55.3% (active); for `COc1ccc(C(=O)NN2C(=O)C3C(c4ccccc4)C=CC(c4ccccc4)C3C2=O)cc1` (stereo not given) it is 27.3% (active). The figure for `CC(C)OCC(O)CN1CCN(C(c2ccccc2)c2ccccc2)CC1` (stereo not given) is 24.4%; for `CCN(CC)S(=O)(=O)c1ccc(N2CCOCC2)c(NC(=O)C2CSC3(C)CCC(=O)N23)c1` (stereo not given) it is -11.2%. As for `CCN(CCCCOC(=O)c1ccc(OC)c(OC)c1)C(C)Cc1ccc(OC)cc1` (stereo not given), the inhibition was 91.6% (active). The result for `CCCCCn1c(=O)[nH]c2cc(C(=O)NCCCN3CCCCC3C)ccc2c1=O` (stereo not given) reads 27.5% (active); that for `O=C(c1ccc(N2CCOCC2)c([N+](=O)[O-])c1)N1CCN(c2ccccc2F)CC1`, -20.3%. The result for `COc1ccc(CNC(=O)C(C)NCc2ccccc2Cl)cc1` (stereo not given) reads 1.81%. Turning to `CSc1ncccc1C(=O)N1CCCC(Nc2ccc(F)c(F)c2)C1` (stereo not given), the inhibition was -21.9%. In the case of `CC(=O)N[C@H]1[C@H]([C@H](O)[C@H](O)CO)OC(C(=O)O)=C[C@@H]1O`, the inhibition was -23.4%.
